# Source: PubChem BioAssay (EPA / NIEHS)
# Values joined by “and” are separate entries in the source; they are usually repeats but may differ in a detail not shown here. Equal entries are not always repeated. Inconclusive results are not listed. Active and inactive are the calls of the source. Rule for the calls: active = hit-call score of the fitted dose curve at least 0.9, where 1 is the maximum; inconclusive = response in the unintended direction; inactive = score below 0.9.
# Experiment: Tanguay_ZF_120hpf_PE_legacy: (Legacy) Oregon State University Tanguay Lab 120 Hour Post-fertilization zebrafish Assay for Pericardial Edema (AID 2283640);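 for AC50: potency for increased incidence of pericardial edema versus DMSO baseline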
# Procedure: Tanguay_ZF_120hpf_legacy is a whole embryo, multiplexed endpoint assay using zebrafish larvae exposed for 120 hours post fertilization on a 96-well plate.Tanguay_ZF_120hpf_PE_legacy is one of one assay component(s) measured or calculated from the Tanguay_ZF_120hpf_legacy assay. It is designed to make measurements of zebrafish development as detected with brightfield microscopy of developing zebrafish embryos.Data from the assay component Tanguay_ZF_120hpf_PE_legacy was analyzed into 1 assay endpoints. This assay endpoint, Tanguay_ZF_120hpf_PE_legacy, was analyzed in the positive analysis fitting direction relative to DMSO as the negative control and baseline of activity. Using a type of morphology reporter, gain-of-signal activity can be used to understand changes in developmentals as they relate to the whole embryo. To generalize the intended target to other relatable targets, this assay endpoint is annotated to the zebrafish development intended target family, where the subfamily is embryonic morphogenesis.
# Zebrafish husbandry: Tropical 5D wild-type adult zebrafish were housed in at an approximate density of 1000 per 100 gallon tank at the Sinnhuber Aquatic Research Laboratory, Oregon State University, Corvallis, OR. Each tank was kept at standard laboratory conditions of 28C on a 14-h light/10-h dark photoperiod in fish water consisting of reverse osmosis water supplemented with a commercially available salt (Instant Ocean). Spawning funnels were placed into the tanks the night prior, and embryos were collected and staged. […] Ten microliters of each row of dilution plate 2 was added to 2 exposure plates. The final DMSO concentration used was 0.64% (vol/vol). Thirty-two embryos were also exposed to 5uM trimethyltin chloride (positive control). Plates were sealed to prevent evaporation and foil covered to reduce light exposure and kept in a 28C incubator. Embryos were statically exposed until 120 hpf. At 24 hpf, embryos were assessed for photomotor response using a custom photomotor response analysis tool (PRAT) and for developmental toxicity endpoints (MO24: mortality at 24 hpf, DP: developmental progression, SM: spontaneous movement, and NC: notochord distortion). At 120 hpf, locomotor activity was measured using Viewpoint Zebralab and assessed for 18 endpoints. Zebrafish acquisition and analysis program (ZAAP), a custom program designed to inventory, acquire, and manage zebrafish data, was used to collect developmental endpoints as either present or absent (i.e., binary responses were recorded). If mortality occurred for an embryo (at either 24 or 120 hpf), the non-mortality endpoints were not measured.
Structure (SMILES),outcome,AC50
CCCN(CCC)c1c([N+](=O)[O-])cc(C(F)(F)F)c(N)c1[N+](=O)[O-],inactive,–
COC(=O)CSc1cc(N=c2sc(=O)n3n2CCCC3)c(F)cc1Cl,inactive,–
CCC(C)OC(=O)N1CCCCC1CCO (stereo not given),inactive,–
Oc1ccc(C(c2ccc(O)cc2)C(Cl)(Cl)Cl)cc1,inactive,–
CCCOC(=O)NCCCN(C)C,inactive,–
CCCOC(=O)c1ccc(C(=O)OCCC)nc1,inactive,–
CCSC(=O)N(CC(C)C)CC(C)C,inactive,–
N#CSCSc1nc2ccccc2s1,inactive,–
CCCCOC(=O)C(C)Oc1ccc(Oc2ccc(C(F)(F)F)cn2)cc1 (stereo not given),inactive,–
CCOC(=O)COc1cc(-n2ncc(C(F)(F)F)c(C)c2=O)c(F)cc1Cl,inactive,–
CCN(Cc1c(F)cccc1Cl)c1c([N+](=O)[O-])cc(C(F)(F)F)cc1[N+](=O)[O-],inactive,–
S=C(S)NCCNC(=S)S.[Mn+2].[S-]C([S-])=NCCN=C([S-])[S-].[Zn+2],inactive,–
Cc1nn(C)c(Oc2ccccc2)c1C=NOCc1ccc(C(=O)OC(C)(C)C)cc1,inactive,–
CN(C)C(=O)Nc1ccc(Cl)c(Cl)c1,inactive,–
O=C(O)C1(C(=O)Nc2ccc(Cl)cc2Cl)CC1,–,41.9 µM (active)
CC1(C)C(C=C(Cl)Cl)C1C(=O)OCc1cccc(Oc2ccccc2)c1 (stereo not given),inactive,–
c1ccc(Nc2ccccc2)cc1,–,36.1 µM (active)
CC(C)CCCCCCc1ccc(O)cc1,inactive,–
CCCCOCCOCCOCc1cc2c(cc1CCC)OCO2,–,26.2 µM (active)
O=C(c1ccc(O)cc1O)c1ccc(O)cc1O,inactive,–

Structure (SMILES),outcome,AC50
CCNc1nc(N)nc(Cl)n1,inactive,–
COCCO,inactive,–
N[C@@H](Cc1cc(I)c(Oc2ccc(O)c(I)c2)c(I)c1)C(=O)O,inactive,–
CCCCC(CC)CN1C(=O)C2C3C=CC(C3)C2C1=O (stereo not given),inactive,–
O=C(c1ccccc1)C1CCCCC1,inactive,–
CCN(CC)C(=O)c1cccc(C)c1,inactive,–
O=C(Nc1ccc([N+](=O)[O-])cc1Cl)c1cc(Cl)ccc1O,inactive,–
CCCCCOC(=O)COc1cc(N2C(=O)C3=C(CCCC3)C2=O)c(F)cc1Cl,inactive,–
COC(=O)c1ccccc1C(=O)O,inactive,–
CSC(=O)c1cccc2nnsc12,inactive,–
CCCCOC(=O)[C@@H](C)Oc1ccc(Oc2ccc(C(F)(F)F)cn2)cc1,inactive,–
C[C@]12C[C@H](O)[C@H]3[C@@H](CCC4=CC(=O)CC[C@@]43C)[C@@H]1CC[C@@H]2C(=O)CO,inactive,–
OB(O)O,inactive,–
O=C(O)c1ccccc1,inactive,–
S=C([S-])NCCNC(=S)[S-].[Mn+2],inactive,–
CCCCCCC(C)OC(=O)COc1nc(F)c(Cl)c(N)c1Cl (stereo not given),inactive,–
CCOC(=O)C(C)Oc1ccc(Oc2nc3ccc(Cl)cc3o2)cc1 (stereo not given),inactive,–
C#CCOC(=O)[C@@H](C)Oc1ccc(Oc2ncc(Cl)cc2F)cc1,inactive,–
CC(C)(C)[C@@H](O)[C@@H](Cc1ccc(Cl)cc1)n1cncn1,–,45.9 µM (active)
CC(C)(c1ccc(O)cc1)c1ccc(O)cc1,–,43.3 µM (active) and 34.9 µM (active)
